FLuc inh-1: Firefly luciferase inhibition profiling of diverse chemical library using quantitative high-throughput screening; purified P. pyralis luciferase, luminescence, biochemical; hit rate 2.5% among 76,000; Potency, µM (series often up to 115 µM), most hits filed as inhibitors; Luciferin 4-monooxygenase (Photinus pyralis), P08659; further: on the % scale 0 is the no-effect control and ±100 the full control effect; nearly all actives have a fitted effect of over 65% in size
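Biochemical qHTS: compound (6-point titration) added to 10uM D-luciferin plus 10uM ATP in Tris acetate pH 7.5 buffer with Mg, Tween-20 and BSA, then purified enzyme at 10nM; light output imaged.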
HEK cytotox: Cytotoxic Profiling in HEK 293 Cell Line of Diverse Libraries Using Quantitative High-Throughput Screening; HEK 293 viability, ATP luminescence (CellTiter-Glo), 48-72 h; Potency, µM (doses to about 115 µM), inactives show at the top dose activity change, negative = cytotoxicity, hits mostly inhibitors; hit rate 6.6% among 94,000; AID 1345083, 2018; further: on the % scale 0 is the no-effect control and ±100 the full control effect; nearly all actives have a fitted effect of over 60% in size
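Read-out: CellTiter-Glo ATP luminescence. Cells: HEK 293, 250 cells/well. Exposure: 48 or 72 hr, 37 degree Celsius.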
3T3 cytotox: Cytotoxic Profiling in NIH 3T3 Cell Line of Diverse Libraries Using Quantitative High-Throughput Screening; Potency, µM (highest dose often 96.7 µM), without a hit: top-dose activity change, negative = cytotoxicity, hits mostly inhibitors; NIH 3T3 viability, CellTiter-Glo ATP luminescence, 48-72 h; AID 1345082, 2018; hit rate 4.3% among 94,000; further: on the % scale 0 is the no-effect control and ±100 the full control effect; nearly all actives have a fitted effect of over 55% in size
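Cytotoxicity is measured as loss of cellular ATP: NIH 3T3 cells (400/well) are exposed to compound for 48 or 72 hr at 37 °C, then CellTiter-Glo luminescence is imaged after 10 min at room temperature.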
GPT2 inh: Primary qHTS assay for inhibitors of Glutamate pyruvate transaminase 2 (GPT2). Alanine aminotransferase 2 (Homo sapiens), Q8TD30. AID 1671188, 2021. Potency, µM (series often up to 57.7 µM), without a hit: at the highest dose activity change, negative = inhibition, usual class: inhibitors. Recombinant GPT2, coupled pyruvate oxidase/HRP Amplex Red fluorescence. hit rate 0.25% among 100,000; further: on the % scale 0 is the no-effect control and ±100 the full control effect; nearly all actives have a fitted effect of over 60% in size
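Inhibition is scored from Amplex Red fluorescence generated when pyruvate oxidase and HRP act on pyruvate released by GPT2. Reactions contain 10ng/uL enzyme, 250uM a-KG and 2mM L-alanine and run 30 min at room temperature.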
NPR1 antag: Natriuretic polypeptide receptor (hNpr1) antagonism - Primary qHTS. Potency, µM (highest dose often 46.3 µM), inactives show top-dose activity change, negative = inhibition, usual class: inhibitors. hit rate 1.6% among 76,000. HEK293 hNpr1 GloSensor cGMP, ANP-stimulated luminescence; calls by dose curve; further: on the % scale 0 is the no-effect control and ±100 the full control effect; nearly all actives have a fitted effect of over 60% in size
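HEK293 cells stably expressing human Npr1 and cGMP GloSensor pGS-40F, loaded 2 h with 2% GloSensor reagent, given compound 30 min at room temperature. Luminescence read before and 20 min after 0.1 nM hNppA.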
FLuc SDR -ATP: Firefly luciferase (FLuc-C-HiBiT) SDR gain of signal screen - without ATP; shares compounds with FLuc inh-1; Purified FLuc-C-HiBiT, Nano-Glo HiBiT luminescence, no ATP; Potency, µM (highest dose often 32.7 µM), for the others: at the top dose activation (signal gain), usual class: activators; hit rate 7.8% among 1,300; AID 1963318, 2024; further: nearly all actives have a fitted effect of over 55% in size
FLuc SDR ATP: Firefly luciferase (FLuc-C-HiBiT) SDR gain of signal screen - plus ATP; shares compounds with FLuc inh-1; purified FLuc-C-HiBiT + ATP, HiBiT complementation luminescence; Potency, µM (series often up to 32.7 µM), for inactives: at the highest dose activation (gain of signal), hits mostly activators; hit rate 8.7% among 1,300; AID 1963319, 2024;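 further: signal reports ligand binding via conformational change of the enzyme rather than luciferase catalysis; % of control where 0% means no effect; nearly all actives have a fitted effect of over 55% in size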
FLuc inh-2: Firefly luciferase (FLuc-C-HiBiT) enzymatic inhibition screen - Functional assay | hit rate 42% among 1,300 | Potency, µM (doses to about 32.7 µM), without a hit: at the highest dose activity change, negative = inhibition, most hits filed as inhibitors | purified FLuc-C-HiBiT enzyme, luciferin luminescence | shares compounds with FLuc inh-1; further: on the % scale 0 is the no-effect control and ±100 the full control effect; nearly all actives have a fitted effect of over 70% in size
An asterisk follows results filed as active; i = inactive; ? = inconclusive; . = not tested or not shown; [ ] = remark or other dose. Sampled rows, rich in hits. Any-hit rate of the full collection: about 10%. Unless noted, the call rests on the fitted dose curve; in most records, active means well fitted curve in the direction sought with a large enough effect; inconclusive means small, poorly fitted or top-dose-only effect, or another doubt; inactive means no such curve, though single readings can be large; an effect the other way counts as inactive or inconclusive. Potency means the concentration at half of the fitted maximal effect.

SMILES	FLuc inh-1	HEK cytotox	3T3 cytotox	GPT2 inh	NPR1 antag	FLuc SDR -ATP	FLuc SDR ATP	FLuc inh-2
COc1ccc2c(c1)C1(CCN(C(=O)Nc3ccc4c(c3)OCCO4)C1)C(=O)N2C (stereo unspecified)	10µM*	-29%	-4%	-3%	-15%	22%	15%	?
COc1cc(C)[nH]c(=O)c1CNC(=O)c1c(C)n([C@H](C)C2CCOCC2)c2ccccc12	.	.	.	i	.	.	.	.
COc1ccc(-c2cc([C@H]3CN4CC[C@H]3C[C@@H]4CNS(=O)(=O)c3cccs3)n(C)n2)cc1OC	i	?	?	2%	0%	.	.	.
O=C(Nc1ccc2c(c1)OCCO2)c1cccn(Cc2ccccc2)c1=O	.	.	.	.	.	16%	11%	?
C/C=C(\C)C(=O)OC1CC2C(C)(C)OC(=O)CC(OC(C)=O)C2(C)C2CC(OC(=O)C(C)C)C3(C)C(c4ccoc4)CC4OC43C12C (stereo unspecified)	.	.	.	-1%[17.1 µM]	.	.	.	.
COc1ccc(-c2cc3c(cn2)CN(C)CCN3)cn1	6.3µM*	-24%[230 µM]	?	i	-21%[70.6 µM]	20%[65.7 µM]	15%[65.7 µM]	?
COC(=O)[C@]12CCCC(C)(C)C1CCc1cc(C(C)C)c(O)c(O)c12 (stereo partly specified)	.	.	.	-28%[27.3 µM]	.	.	.	.
CCCN1CCNc2cc(Nc3ccccc3)ncc2C1	6.3µM*	89µM*	?	-3%[88.5 µM]	-1%[70.6 µM]	27%[65.7 µM]	19%[65.7 µM]	?
CN1CCN(C(=O)COc2ccc(-c3nc4ccccc4s3)cc2)CC1	.	.	.	.	.	1.6µM*	?	0.5µM*
CCn1cc(-c2cc3c(cn2)CN(C)CCN3)cn1	.	.	.	.	.	16%[65.7 µM]	9%[65.7 µM]	?
CCOC(=O)[C@H]1CN([S+](=O)([O-])c2cccs2)[C@]2(C)C(=O)N(CCOC)c3ccccc3[C@H]12	.	-18%[57.5 µM]	?	-10%[27.3 µM]	.	.	.	.
Fc1cc(F)c2c(c1)[C@H]1C=CC[C@H]1C(c1cccnc1)N2 (stereo partly specified)	.	.	.	-18%	.	.	.	.

Screening data deposited in PubChem BioAssay by National Center for Advancing Translational Sciences (NCATS).
